This note sets out measurements from PubChem BioAssay.

One assay concerns the target Albumin (Bos taurus) (UniProt P02769). Kind of assay: bovine serum albumin binders on microarray, profiling panel, artefact control for SMM control protein annotation, biochemical, small-molecule microarray, Alexa647 label, 635/667 nm fluorescence (AID 1118).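 Also: score merges 667 nm emission intensity and signal-to-noise per printed compound spot.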 The settings on record: BSA-A647 binding, fluorescence 635 nm, higher = more signal.
A short description of assay [1]: small-molecule microarray binders of probe aXIP, primary screen, biochemical, NeuroSMM set, 635/667 nm fluorescence (AID 1119).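 Also: probe is the protein aXip251-270 applied at 1 µg/mL to compound-printed slides; binding of probe to printed compounds measured as 667 nm fluorescence plus signal to noise.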 The settings on record: higher = more signal, called active from +8 up or from −8 down.
Assay [2] in a line: small-molecule binders of probe aNOTCH3, primary screen, biochemical, small-molecule microarray, 635/667 nm fluorescence (AID 1120).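 Also: probe is a biotin-tagged antibody raised against NOTCH3 rather than NOTCH3 protein; score merges spot fluorescence near 667 nm with spot signal to noise.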 Particulars: higher = more signal.
Assay [3] can be described thus: small-molecule binders of probe aNOTCH2, primary screen, biochemical, small-molecule microarray, 635/667 nm fluorescence (AID 1121).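 Also: score merges feature fluorescence read at 667 nm with its signal to noise.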 The settings on record: higher = more signal.
Assay [4] deals with Carbonic anhydrase 2 (Homo sapiens) (UniProt P00918). Kind of assay: CAII small-molecule binders, profiling panel, biochemical, small-molecule microarray, Alexa647-labelled CAII (AID 1122). Particulars: CAII-A647 binding fluorescence, higher = more signal.
Assay [5] can be described thus: COS7 lysate on small-molecule microarray, probe aHis, 635 nm (AID 1123).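 Also: z-score combines 667nm fluorescence intensity with signal-to-noise per printed compound spot.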 Particulars: COS7 cell lysate, fluorescence, higher = more signal.
A short description of assay [6]: compound binding in COS7 lysate, probe aLAP1, primary screen, cell lysate, small-molecule microarray (AID 1124).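 Also: lysate comes from COS7 cells expressing LAP1 and is applied at 0.3 µg/mL; score merges spot fluorescence near 667 nm with signal-to-noise over triplicate slides.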 The settings on record: probe aLAP1, fluorescence, higher = more signal.
The next assay deals with Sam68 (KHDRBS1). Kind of assay: Sam68 small-molecule binders, primary screen, biochemical, small-molecule microarray, 635 nm fluorescence (AID 1125).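 Also: score merges 667 nm channel intensity with signal to noise over triplicate slides.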 Particulars: small-molecule microarray binding, higher = more signal.
Assay [7] concerns Chordin-like protein 2 (CHRDL2). The assay can be described thus: CHRDL2 small-molecule binders, primary screen, biochemical, small-molecule microarray, 635 nm fluorescence (AID 1126).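 Also: printed compound slides probed with Chrdl2 protein at 4 µg/mL for 1 h at 4 C; score merges 667 nm emission intensity with signal to noise over three replicate slides.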 Particulars: small-molecule microarray binding, fluorescence 635 nm; higher = more signal.
For assay [8], the target named is Concanavalin-A (Canavalia ensiformis) (UniProt P02866). Kind of assay: ConA small-molecule binders, primary screen, artefact control for SMM control protein annotation, biochemical, small-molecule microarray, Alexa647 label, 635 nm (AID 1127).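 Also: z combines 667 nm emission intensity with signal-to-noise across three replicate slides.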 The settings on record: ConA-A647 binding fluorescence, higher = more signal.
Concanavalin-A (Canavalia ensiformis), sequence (P02866 whole entry, looked up): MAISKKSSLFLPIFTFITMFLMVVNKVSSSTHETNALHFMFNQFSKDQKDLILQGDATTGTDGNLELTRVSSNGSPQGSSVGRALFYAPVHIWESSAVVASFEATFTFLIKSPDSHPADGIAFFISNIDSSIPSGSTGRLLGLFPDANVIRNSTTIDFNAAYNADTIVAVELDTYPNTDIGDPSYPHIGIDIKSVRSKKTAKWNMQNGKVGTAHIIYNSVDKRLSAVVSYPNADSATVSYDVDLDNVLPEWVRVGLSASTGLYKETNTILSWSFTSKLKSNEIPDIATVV
Assay [9] in a line: anti-His antibody binders, primary screen, artefact control for SMM control protein annotation, biochemical, small-molecule microarray, 635 nm fluorescence (AID 1128).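 Also: score merges feature fluorescence with signal-to-noise for each printed compound spot.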 The settings on record: anti-His Alexa647 antibody binding, higher = more signal.
In assay [10] the test system is Human papillomavirus type 1a E7 protein (residues 1-88). The assay can be described thus: HPV1a E7 small-molecule binders, primary screen, biochemical, small-molecule microarray, residues 1-88, 635 nm (AID 1129). Particulars: small-molecule microarray binding, fluorescence 635 nm; higher = more signal.
In assay [11] the target is Focal adhesion kinase 1 (Homo sapiens) (UniProt Q05397). The assay can be described thus: small-molecule microarray binders of FAK, primary screen, biochemical, 635/667 nm fluorescence, BSA, DTT (AID 1130).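 Also: composite of spot emission at 667 nm and signal to noise over triplicate slides.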 Particulars: PTK2 binding, 635 nm fluorescence, higher = more signal.
Focal adhesion kinase 1 (Homo sapiens), sequence (Q05397 whole entry, looked up): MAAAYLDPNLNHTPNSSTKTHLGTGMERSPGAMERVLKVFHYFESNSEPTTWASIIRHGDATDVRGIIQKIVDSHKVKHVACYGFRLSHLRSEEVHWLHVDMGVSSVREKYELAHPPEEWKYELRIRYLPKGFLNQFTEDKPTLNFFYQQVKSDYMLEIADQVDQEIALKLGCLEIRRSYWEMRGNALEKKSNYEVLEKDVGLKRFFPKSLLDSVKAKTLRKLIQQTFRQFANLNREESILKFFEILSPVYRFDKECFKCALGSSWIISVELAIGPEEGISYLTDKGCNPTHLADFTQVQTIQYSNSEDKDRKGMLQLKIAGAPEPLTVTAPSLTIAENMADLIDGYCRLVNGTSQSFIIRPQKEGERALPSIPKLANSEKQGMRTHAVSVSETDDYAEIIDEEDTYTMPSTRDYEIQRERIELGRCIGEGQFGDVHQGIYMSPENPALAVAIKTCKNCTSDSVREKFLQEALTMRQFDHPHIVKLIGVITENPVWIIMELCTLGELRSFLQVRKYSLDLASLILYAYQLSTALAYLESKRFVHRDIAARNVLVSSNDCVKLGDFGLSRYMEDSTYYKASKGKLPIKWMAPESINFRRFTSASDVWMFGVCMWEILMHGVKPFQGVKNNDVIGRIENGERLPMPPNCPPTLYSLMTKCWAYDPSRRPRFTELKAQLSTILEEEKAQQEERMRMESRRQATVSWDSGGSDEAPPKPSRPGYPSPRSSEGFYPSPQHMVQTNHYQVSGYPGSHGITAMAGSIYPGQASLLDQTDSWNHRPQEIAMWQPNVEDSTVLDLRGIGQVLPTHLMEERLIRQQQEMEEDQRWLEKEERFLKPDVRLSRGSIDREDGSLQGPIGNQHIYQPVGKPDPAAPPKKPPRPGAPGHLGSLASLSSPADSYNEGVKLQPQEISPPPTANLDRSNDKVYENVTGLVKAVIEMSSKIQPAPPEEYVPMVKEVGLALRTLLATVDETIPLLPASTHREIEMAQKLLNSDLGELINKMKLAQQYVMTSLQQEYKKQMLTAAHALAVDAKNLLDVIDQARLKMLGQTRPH
Assay [12] concerns Fibrinogen (Alexa647-labelled). The assay can be described thus: fibrinogen binders on compound microarrays, profiling panel, artefact control for SMM control-protein annotation, biochemical, small-molecule microarray, 635/667 nm fluorescence (AID 1131).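 Also: z-score merges 667 nm fluorescence with per-spot signal-to-noise over triplicate slides.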 Particulars: fibrinogen-A647 binding fluorescence, higher = more signal.
The target of assay [13] is Follistatin (Homo sapiens) (UniProt P19883). Kind of assay: follistatin binders on small-molecule microarrays, primary screen, biochemical, small-molecule microarray, 635/667 nm fluorescence (AID 1132). The settings on record: FST binding, 635 nm fluorescence, higher = more signal.
Follistatin (Homo sapiens), sequence (P19883 whole entry, looked up): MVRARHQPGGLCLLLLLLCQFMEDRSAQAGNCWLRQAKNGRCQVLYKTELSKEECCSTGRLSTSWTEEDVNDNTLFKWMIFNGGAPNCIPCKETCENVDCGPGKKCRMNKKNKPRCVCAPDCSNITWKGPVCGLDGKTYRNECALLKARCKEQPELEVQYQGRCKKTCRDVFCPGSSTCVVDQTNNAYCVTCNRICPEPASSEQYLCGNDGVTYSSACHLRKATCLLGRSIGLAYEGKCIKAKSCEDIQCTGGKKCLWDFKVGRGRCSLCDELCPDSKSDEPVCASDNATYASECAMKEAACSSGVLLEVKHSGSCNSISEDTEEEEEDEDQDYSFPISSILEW
Assay [14] has as its target Fibroblast growth factor 2 (Homo sapiens) (UniProt P09038). Kind of assay: FGF2 binders on small-molecule microarrays, primary screen, biochemical, small-molecule microarray, 635/667 nm fluorescence (AID 1133). The settings on record: small-molecule microarray binding, FGF2, fluorescence 635/667; higher = more signal.
Assay [15] in a line: mitochondrial membrane potential change in A549 cells, profiling panel, cell-based, JC-1 fluorescence, basal, 24 h, 100 nL (AID 1138).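 Also: A549 lung adenocarcinoma cells under basal conditions with no added stimulus; test concentration not given here.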 The settings on record: higher = more signal.
For another assay, the system named is Lefty1. Kind of assay: Lefty1 binders on small-molecule microarrays, primary screen, biochemical, small-molecule microarray, 635/667 nm fluorescence (AID 1139). Particulars: small-molecule microarray binding, fluorescence 635/667; higher = more signal.
The test system of assay [16] is wheat germ agglutinin (Triticum aestivum), Alexa647-labelled. The assay can be described thus: wheat germ agglutinin binders on compound microarrays, profiling panel, artefact control for SMM control-protein annotation, biochemical, small-molecule microarray, 635/667 nm fluorescence (AID 1140).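 Also: score merges 667 nm feature emission with signal to noise over triplicate slides.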 Particulars: WGA-A647 binding, 635 nm fluorescence, higher = more signal.

The target of assay [17] is Luciferin 4-monooxygenase (Photinus pyralis) (UniProt P08659). The assay can be described thus: firefly luciferase enzyme inhibitors, primary screen, biochemical, luminescence, purified enzyme, 2006 set (AID 1141).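 Also: cell-free assay with purified firefly luciferase at 100 ng per well in PBS; test concentration not given here.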 The settings on record: SteadyGlo luminescence, 30 min, higher = more signal, called active from +8 up or from −8 down.
Luciferin 4-monooxygenase (Photinus pyralis), sequence (P08659 whole entry, looked up): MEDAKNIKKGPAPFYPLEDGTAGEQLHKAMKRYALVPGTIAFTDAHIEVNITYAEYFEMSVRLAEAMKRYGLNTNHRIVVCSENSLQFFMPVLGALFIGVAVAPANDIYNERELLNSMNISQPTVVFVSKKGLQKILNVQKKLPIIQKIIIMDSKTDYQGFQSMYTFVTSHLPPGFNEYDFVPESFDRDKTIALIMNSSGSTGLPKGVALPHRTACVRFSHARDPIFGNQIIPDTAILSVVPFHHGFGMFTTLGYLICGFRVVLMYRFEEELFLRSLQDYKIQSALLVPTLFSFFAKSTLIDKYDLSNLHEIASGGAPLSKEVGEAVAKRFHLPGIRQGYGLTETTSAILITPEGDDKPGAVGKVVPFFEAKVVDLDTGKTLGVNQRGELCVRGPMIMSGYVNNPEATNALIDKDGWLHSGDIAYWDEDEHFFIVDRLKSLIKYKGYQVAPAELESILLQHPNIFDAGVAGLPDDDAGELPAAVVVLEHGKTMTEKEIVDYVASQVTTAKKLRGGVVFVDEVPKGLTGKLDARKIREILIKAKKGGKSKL

Calls of active or inactive are those of the source.

Albumin (Bos taurus), sequence (P02769 whole entry, looked up): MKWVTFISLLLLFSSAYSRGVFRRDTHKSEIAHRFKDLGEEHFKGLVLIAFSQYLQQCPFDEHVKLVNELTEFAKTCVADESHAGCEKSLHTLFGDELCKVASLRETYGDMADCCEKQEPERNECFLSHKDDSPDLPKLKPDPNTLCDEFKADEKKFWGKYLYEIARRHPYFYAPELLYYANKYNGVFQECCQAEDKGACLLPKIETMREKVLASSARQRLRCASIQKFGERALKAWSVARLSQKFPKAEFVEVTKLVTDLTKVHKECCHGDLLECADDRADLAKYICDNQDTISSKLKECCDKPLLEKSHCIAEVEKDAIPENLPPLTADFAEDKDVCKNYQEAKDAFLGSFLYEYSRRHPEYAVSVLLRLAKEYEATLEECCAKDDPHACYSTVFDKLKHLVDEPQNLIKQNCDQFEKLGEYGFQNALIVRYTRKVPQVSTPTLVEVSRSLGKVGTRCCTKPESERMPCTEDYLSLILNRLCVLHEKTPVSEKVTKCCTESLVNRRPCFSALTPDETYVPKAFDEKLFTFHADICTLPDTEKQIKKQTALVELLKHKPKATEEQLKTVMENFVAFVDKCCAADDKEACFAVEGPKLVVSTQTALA
Fibroblast growth factor 2 (Homo sapiens), sequence (P09038 whole entry, looked up): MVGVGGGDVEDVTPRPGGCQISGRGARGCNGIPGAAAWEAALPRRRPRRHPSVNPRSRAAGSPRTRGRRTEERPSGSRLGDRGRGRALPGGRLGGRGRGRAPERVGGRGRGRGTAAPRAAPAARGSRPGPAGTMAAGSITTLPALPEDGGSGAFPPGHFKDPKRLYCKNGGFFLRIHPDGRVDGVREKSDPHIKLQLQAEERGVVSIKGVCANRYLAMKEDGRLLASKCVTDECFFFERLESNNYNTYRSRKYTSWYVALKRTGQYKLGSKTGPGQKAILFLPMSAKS

As to `C=CC1(C(=O)OC)CC=C(C(=O)OC)CC1` (stereo not given), the composite z-score in the assay with Albumin (Bos taurus) is 0.714; in assay [2], -0.0077; in assay [3], -0.0661; in assay [4] it was 0.613; in assay [5] it was 0.732; in assay [6] it was 0.872. Further, the composite z-score in the assay with Sam68 (KHDRBS1) came to 0.82; in [7], 0.556; in [8] it was 0.339; in assay [9], 0.731; in assay [10], 0.901; in assay [11], 0.286. Moreover, the composite z-score in [12] worked out at 0.862; in assay [13] it was 0.65; in assay [14] it was 0.653; in the assay on Lefty1 it was 0.308; in [16] it was 0.184. Besides, the composite Z-score in [1] is 0.257 (inactive). The results for the z-score in assay [15] and in [17] were 0.263 and 0.723 (inactive), respectively.

Consider `CN1C(=O)C2C=CC(C(O)c3ccccc3)N(N(c3ccccc3)c3ccccc3)C2C1=O` (stereo not given), for which the composite z-score in the assay with Albumin (Bos taurus) was found to be 0.273; in [2] it was 0.215; in assay [3], 0.105; in assay [4], 0.763; in [5], 0.321; in assay [6] it was 1.34. For the same compound, the composite z-score in the assay with Sam68 (KHDRBS1) is -0.494; in [7], 0.781; in assay [8] it was -0.529; in [9] it was 1.95; in assay [10] it was -0.54; in assay [11], 0.112. Besides, the composite z-score is 0.384 in assay [12]; 1.34 in assay [13]; -0.0637 in [14]; 0.03 with Lefty1; 0.489 in [16]. For the same compound, the composite Z-score in [1] was 0.22 (inactive). For the same compound, the z-score in assay [15] was -0.516; in assay [17], 1.07 (inactive).

Turning to `Cc1ccc(S[C@]2(C(=O)NCCCN(C)C)CC(=O)N(Cc3cc(C(F)(F)F)cc(C(F)(F)F)c3)[C@@H]2c2ccc(CO)cc2I)cc1`, the composite z-score was -0.39 with Albumin (Bos taurus); 0.462 in [2]; -0.0492 in [3]; 0.773 in assay [4]; 0.961 in assay [5]; 0.135 in [6]. The composite z-score in the assay with Sam68 (KHDRBS1) was 0.375; in [7], -0.395; in assay [8], -1.79; in assay [9], 0.336; in assay [10] it was -0.77; in assay [11], -0.0785. In addition, the composite z-score in assay [12] was -0.604; in [13], -0.816; in assay [14], -0.862; in the assay with Lefty1 it was -0.536; in [16], 0.0799. For the same compound, the composite Z-score in [1] was -0.86 (inactive). The z-score in assay [15] was 0.197; in assay [17], 0.828 (inactive).

Take `CO[C@H]1O[C@H](CO)[C@@H](OC(=O)Nc2cccc(F)c2)[C@H](OC(=O)Nc2ccccc2)[C@@H]1OC(=O)Nc1ccccc1`: the composite z-score in the assay with Albumin (Bos taurus) was 0.875; in assay [2], 0.138; in [3] it was 0.003; in assay [4] it was 0.555; in assay [5], 2.54; in [6] it was 1.02. For the same compound, the composite z-score with Sam68 (KHDRBS1) is 1.3; in [7] it was -0.219; in [8] it was 0.724; in [9] it was 1.16; in assay [10] it was 1.22; in [11], 0.919. For the same compound, the composite z-score in [12] is 0.973; in [13], 0.518; in [14], 0.843; in the assay on Lefty1, -0.105; in assay [16], 1.27. For the same compound, the composite Z-score in assay [1] is 0.311 (inactive). For the same compound, the z-score in assay [15] was 0.0874; in assay [17] it was 0.0107 (inactive).

As to `COC(=O)[C@@]1(Cc2ccccc2)N=C(c2ccc(OCCCO)cc2)O[C@H]1c1ccccc1`, the composite z-score with Albumin (Bos taurus) was 0.103; in [2], -0.17; in assay [3], -0.0179; in assay [4], 0.624; in [5] it was 2.76; in assay [6] it was 1.07. Further, the composite z-score was -0.0634 with Sam68 (KHDRBS1); 0.0607 in assay [7]; 0.889 in assay [8]; 2.44 in assay [9]; 1.2 in assay [10]; 0.428 in assay [11]. The composite z-score in assay [12] was -0.381; in assay [13] it was 0.385; in [14] it was 1.65; in the assay on Lefty1, -0.63; in assay [16], 0.609. Also, the composite Z-score in assay [1] is 0.216 (inactive). In addition, the z-score in assay [15] is -0.56; in [17], -5.51 (inactive).
